{"source": "PubChem BioAssay (NCATS)", "key": {"[1]": {"test_system": "Zika virus NS2B-NS3 protease (linked construct)", "assay": "Primary screen NINDS Rhodamine qHTS for Zika virus inhibitors (AID 1347160); further: nearly all actives have a fitted effect of over 55% in size", "conditions": "outcome: at 57.1 µM (top of the series) unless noted", "in_short": "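Enzyme (25 nM, linked NS2B-NS3) was preincubated 15 min with compound in 10 mM Tris-HCl pH 8.0, 0.01% Tween 20. Rhodamine110 substrate (1.5 microM) was then added and fluorescence read at start and after 15 min.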"}, "[2]": {"test_system": "Zika virus NS2B-NS3 protease", "assay": "Primary screen GU AMC qHTS for Zika virus inhibitors (AID 1347154); further: nearly all actives have a fitted effect of over 70% in size", "in_short": "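Unlinked Zika NS2B hydrophilic domain/NS3 protease domain noncovalent complex (25 nM final) in 10 mM Tris-HCl pH 8.0, 0.01% Tween 20, with AMC peptide substrate. Fluorescence (ex 340, em 450 nm) change over 15 min, room temperature; percent inhibition fitted to 4-parameter Hill equation.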"}, "[3]": {"molecular_target": "Lysine-specific demethylase 5B (Homo sapiens) (UniProt Q9UGL1)", "sequence (Q9UGL1 whole entry, looked up)": "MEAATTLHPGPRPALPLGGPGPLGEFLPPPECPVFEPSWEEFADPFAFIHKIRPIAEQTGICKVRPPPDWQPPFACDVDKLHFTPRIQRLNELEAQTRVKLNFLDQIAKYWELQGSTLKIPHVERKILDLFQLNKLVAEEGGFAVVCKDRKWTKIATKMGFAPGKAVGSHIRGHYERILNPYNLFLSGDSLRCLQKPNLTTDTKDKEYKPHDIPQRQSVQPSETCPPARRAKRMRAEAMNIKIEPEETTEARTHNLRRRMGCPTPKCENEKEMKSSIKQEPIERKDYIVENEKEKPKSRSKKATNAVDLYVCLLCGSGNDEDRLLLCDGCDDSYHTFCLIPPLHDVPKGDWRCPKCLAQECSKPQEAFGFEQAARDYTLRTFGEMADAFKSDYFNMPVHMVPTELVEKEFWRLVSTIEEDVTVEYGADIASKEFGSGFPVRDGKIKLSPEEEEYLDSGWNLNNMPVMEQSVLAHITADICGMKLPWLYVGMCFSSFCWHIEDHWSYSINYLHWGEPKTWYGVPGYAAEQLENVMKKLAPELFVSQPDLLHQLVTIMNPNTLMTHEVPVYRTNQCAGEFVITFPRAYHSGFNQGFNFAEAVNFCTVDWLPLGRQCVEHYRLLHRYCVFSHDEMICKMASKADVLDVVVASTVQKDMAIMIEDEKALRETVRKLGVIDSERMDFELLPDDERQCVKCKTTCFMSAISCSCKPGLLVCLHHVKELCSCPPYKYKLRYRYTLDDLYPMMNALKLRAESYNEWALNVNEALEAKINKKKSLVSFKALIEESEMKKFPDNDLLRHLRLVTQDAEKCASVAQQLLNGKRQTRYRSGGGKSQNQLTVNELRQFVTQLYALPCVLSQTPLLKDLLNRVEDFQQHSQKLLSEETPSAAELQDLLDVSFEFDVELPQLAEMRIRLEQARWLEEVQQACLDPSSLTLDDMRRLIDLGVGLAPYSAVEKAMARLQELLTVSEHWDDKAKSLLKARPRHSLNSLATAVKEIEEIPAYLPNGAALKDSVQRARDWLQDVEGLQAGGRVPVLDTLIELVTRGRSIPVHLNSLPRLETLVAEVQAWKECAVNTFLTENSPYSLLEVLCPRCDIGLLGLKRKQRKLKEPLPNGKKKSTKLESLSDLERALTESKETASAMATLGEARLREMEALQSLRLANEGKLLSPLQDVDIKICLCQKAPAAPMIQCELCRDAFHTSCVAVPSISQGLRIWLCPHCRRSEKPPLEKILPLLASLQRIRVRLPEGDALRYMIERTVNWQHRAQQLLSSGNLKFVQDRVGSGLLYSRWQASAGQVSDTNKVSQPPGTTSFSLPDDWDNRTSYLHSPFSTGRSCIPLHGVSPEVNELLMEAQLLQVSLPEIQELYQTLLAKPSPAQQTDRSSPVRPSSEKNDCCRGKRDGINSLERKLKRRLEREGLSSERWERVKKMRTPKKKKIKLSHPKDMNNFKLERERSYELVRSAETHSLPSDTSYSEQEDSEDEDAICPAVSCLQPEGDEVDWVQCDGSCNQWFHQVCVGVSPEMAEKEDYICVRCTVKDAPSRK", "assay": "Optimization screen for KDM5B Histone Demethylases FDH coupled qHTS against the LOPAC library (AID 1347166)", "in_short": "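KDM5BDeltaAP (200nM final) in 50mM HEPES pH 7.5, 0.01% Tween-20 was preincubated with compound for 10 min at room temperature. A substrate mix of 12.5uM H3K4Me3, 25uM a-ketoglutarate, ascorbate, Fe2+, NAD+ and formaldehyde dehydrogenase was then added. NADH fluorescence (340/450 nm) was read initially and after 30 min.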"}, "[4]": {"assay": "Confirmatory screen NINDS Rhodamine qHTS for Zika virus inhibitors (AID 1347161); further: nearly all actives have a fitted effect of over 60% in size; further: potency means the concentration at half of the fitted maximal effect", "in_short": "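Aprotinin served as in-plate control. Conditions: 25 nM linked NS2B-NS3, pH 8.0 Tris buffer, titrated compounds, 15 min preincubation and 15 min reaction with 1.5 microM Rhod110 substrate at room temperature.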"}, "[5]": {"assay": "Vero cells viability qHTS for Zika virus inhibitors (AID 1347167)", "in_short": "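To flag cytotoxic protease inhibitors, viability is measured by ATP-dependent luminescence (CellTiter Glo) after cells attached overnight receive compound for 24 to 48 hours in DMEM with 4% FBS.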"}, "[6]": {"test_system": "Zika virus NS2B-NS3 protease (linked)", "assay": "384 well plate NINDS AMC confirmatory qHTS for Zika virus inhibitors (AID 1347163); further: potency means the concentration at half of the fitted maximal effect; nearly all actives have a fitted effect of over 50% in size", "in_short": "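Fluorescence at 355/460 nm was read after 25 minutes of cleavage of 30 microM Ac-VKTGKR-AMC at room temperature, in the dark. Before substrate addition, compounds (up to 1 mM final) sat ~15 minutes with 5, 30 or 60 nM linked protease. Signals were normalized to no-enzyme and no-inhibitor wells.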"}, "[7]": {"assay": "ZIKV-mCherry secondary qHTS for Zika virus inhibitors (AID 1347158); further: top concentration of the series differs between compounds", "in_short": "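Compounds were tested in Vero monkey kidney cells infected with recombinant mCherry-expressing Zika virus at MOI 1 for 48-72 h at 37 °C. Fixed cells were nuclear-stained and imaged, and infection rate was taken as the fraction of mCherry-positive cells.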"}}, "note": "Several values for one entry are separate records, joined by “and”; a condition that tells them apart may be missing. Identical values can stand only once. Results filed as inconclusive are left out. Where a call stands in place of a potency, no number is given. Activity calls are given as the source filed them. The call rests on the fitted dose curve; in most records, active means well fitted curve in the direction sought with a large enough effect; inconclusive means small, poorly fitted or top-dose-only effect, or another doubt; inactive means no such curve, though single readings can be large; an effect the other way counts as inactive or inconclusive.", "data": [{"smiles": "CS(=O)(=O)CCNCc1ccc(-c2ccc3ncnc(Nc4ccc(OCc5cccc(F)c5)c(Cl)c4)c3c2)o1", "values": [{"measurement": "outcome", "setting": "[1]", "value": "inactive"}]}, {"smiles": "Cc1cn([C@H]2C[C@H](N=[N+]=[N-])[C@@H](CO)O2)c(=O)[nH]c1=O", "values": [{"measurement": "Potency", "setting": "[2]", "value": "inactive"}, {"measurement": "outcome", "setting": "[3]", "value": "inactive"}]}, {"smiles": "Cc1ccccc1N1C(=O)c2cc(S(N)(=O)=O)c(Cl)cc2NC1C", "note": "(configuration not stated)", "values": [{"measurement": "Potency", "setting": "[4]", "value": "inactive"}, {"measurement": "Potency", "setting": "[5]", "value": "inactive"}]}, {"smiles": "COc1cc2nc(N3CCN(C(=O)c4ccco4)CC3)nc(N)c2cc1OC", "values": [{"measurement": "Potency", "setting": "[4]", "value": "inactive"}, {"measurement": "Potency", "setting": "[5]", "value": "inactive"}]}, {"smiles": "Nc1nc2c(ncn2COC(CO)CO)c(=O)[nH]1", "values": [{"measurement": "Potency", "setting": "[2]", "value": "inactive"}, {"measurement": "outcome", "setting": "[3]", "value": "inactive"}]}, {"smiles": "Cc1cn([C@H]2C=C[C@@H](CO)O2)c(=O)[nH]c1=O", "values": [{"measurement": "Potency", "setting": "[2]", "value": "inactive"}, {"measurement": "outcome", "setting": "[3]", "value": "inactive"}]}, {"smiles": "NCCS(=O)(=O)O", "values": [{"measurement": "Potency", "setting": "[2]", "value": "inactive"}, {"measurement": "outcome", "setting": "[3]", "value": "inactive"}]}, {"smiles": "CN(C)CCOC(c1ccccc1)c1ccccc1", "values": [{"measurement": "Potency", "setting": "[2]", "value": "inactive"}, {"measurement": "outcome", "setting": "[3]", "value": "inactive"}]}, {"smiles": "COc1nc(C)nc(Cl)c1NC1=NCCN1", "values": [{"measurement": "Potency", "setting": "[2]", "value": "inactive"}, {"measurement": "outcome", "setting": "[3]", "value": "inactive"}]}, {"smiles": "CCOC(=O)Nc1ccc(NCc2ccc(F)cc2)nc1N", "values": [{"measurement": "Potency", "setting": "[4]", "value": "inactive"}, {"measurement": "Potency", "setting": "[5]", "value": "inactive"}]}, {"smiles": "Cn1c(=O)c2c(ncn2C)n(C)c1=O", "values": [{"measurement": "Potency", "setting": "[2]", "value": "inactive"}, {"measurement": "outcome", "setting": "[3]", "value": "inactive"}]}, {"smiles": "CCC1(c2ccccc2)C(=O)NCNC1=O", "values": [{"measurement": "Potency", "setting": "[2]", "value": "inactive"}, {"measurement": "outcome", "setting": "[3]", "value": "inactive"}]}, {"smiles": "C[C@H]1c2cccc(O)c2C(O)=C2C(=O)[C@]3(O)C(O)=C(C(N)=O)C(=O)[C@@H](N(C)C)[C@@H]3[C@@H](O)[C@@H]21", "values": [{"measurement": "Potency", "setting": "[4]", "value": "62.1 µM (active)"}, {"measurement": "Potency", "setting": "[6]", "value": "63.1 µM (active)"}, {"measurement": "Potency", "setting": "[5]", "value": "inactive"}]}, {"smiles": "CC(C)NCC(O)COc1ccc(CCOCC2CC2)cc1", "note": "(configuration not stated)", "values": [{"measurement": "Potency", "setting": "[2]", "value": "inactive"}, {"measurement": "outcome", "setting": "[3]", "value": "inactive"}]}, {"smiles": "Cc1cc(C(C)(C)C)cc(C)c1CC1=NCCN1", "values": [{"measurement": "Potency", "setting": "[2]", "value": "inactive"}, {"measurement": "outcome", "setting": "[3]", "value": "inactive"}]}, {"smiles": "O=c1[nH]cc(F)c(=O)[nH]1", "values": [{"measurement": "Potency", "setting": "[2]", "value": "inactive"}, {"measurement": "outcome", "setting": "[3]", "value": "inactive"}]}, {"smiles": "CCOC(=O)c1ncn2c1CN(C)C(=O)c1cc(F)ccc1-2", "values": [{"measurement": "Potency", "setting": "[2]", "value": "inactive"}, {"measurement": "outcome", "setting": "[3]", "value": "inactive"}]}, {"smiles": "CN1C(C(=O)Nc2ccccn2)=C(O)c2ccccc2S1(=O)=O", "values": [{"measurement": "Potency", "setting": "[2]", "value": "inactive"}, {"measurement": "outcome", "setting": "[3]", "value": "inactive"}]}, {"smiles": "CC[N+](CC)(CC)CCOc1cccc(OCC[N+](CC)(CC)CC)c1OCC[N+](CC)(CC)CC", "values": [{"measurement": "Potency", "setting": "[2]", "value": "inactive"}, {"measurement": "outcome", "setting": "[3]", "value": "inactive"}]}, {"smiles": "CCc1cccc2c3c([nH]c12)C(CC)(CC(=O)O)OCC3", "note": "(configuration not stated)", "values": [{"measurement": "Potency", "setting": "[2]", "value": "inactive"}, {"measurement": "outcome", "setting": "[3]", "value": "inactive"}]}, {"smiles": "CN1CCC(=C2c3ccccc3CC(=O)c3sccc32)CC1", "values": [{"measurement": "Potency", "setting": "[2]", "value": "inactive"}, {"measurement": "outcome", "setting": "[3]", "value": "inactive"}]}, {"smiles": "CN1CCN2c3ccccc3Cc3ccccc3C2C1", "note": "(configuration not stated)", "values": [{"measurement": "Potency", "setting": "[2]", "value": "inactive"}, {"measurement": "outcome", "setting": "[3]", "value": "inactive"}]}, {"smiles": "CN(C)CCCN1c2ccccc2CCc2ccc(Cl)cc21", "values": [{"measurement": "Potency", "setting": "[2]", "value": "inactive"}, {"measurement": "outcome", "setting": "[3]", "value": "inactive"}]}, {"smiles": "CCCCc1oc2ccccc2c1C(=O)c1cc(I)c(OCCN(CC)CC)c(I)c1", "values": [{"measurement": "Potency", "setting": "[2]", "value": "inactive"}, {"measurement": "outcome", "setting": "[3]", "value": "inactive"}]}, {"smiles": "CCN1CCCC1CNC(=O)c1cc(S(=O)(=O)CC)c(N)cc1OC", "note": "(configuration not stated)", "values": [{"measurement": "Potency", "setting": "[2]", "value": "inactive"}, {"measurement": "outcome", "setting": "[3]", "value": "inactive"}]}, {"smiles": "COc1ccc2c(c1)c(CC(=O)O)c(C)n2C(=O)c1ccc(Cl)cc1", "values": [{"measurement": "Potency", "setting": "[2]", "value": "inactive"}, {"measurement": "outcome", "setting": "[3]", "value": "inactive"}]}, {"smiles": "Cn1ccc2cc3c(cc21)CCN3C(=O)Nc1cccnc1", "values": [{"measurement": "outcome", "setting": "[7]", "value": "inactive"}, {"measurement": "Potency", "setting": "[4]", "value": "62.2 µM (active)"}, {"measurement": "Potency", "setting": "[6]", "value": "31.6 µM (active) and 178 µM (active)"}, {"measurement": "outcome", "setting": "[3]", "value": "inactive"}, {"measurement": "Potency", "setting": "[5]", "value": "inactive"}]}]}
